Source: PubChem BioAssay (The Scripps Research Institute Molecular Screening Center)
The full list was thinned out, with hits kept by preference.
TbREL1 inh – TbREL1 inhibition, primary screen | P86926 | actives 0.49% (n = 89,000) | TbREL1 RNA ligation, FRET fluorescence | inhibition, % at 9.66 µM;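 active = inhibition above the mean inhibition across all screened compounds plus 3 SD, cut at about 11% in these data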;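 note: 0% = plate median of test wells and 100% = NSC42067 control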
Target sequence (P86926 whole entry, looked up): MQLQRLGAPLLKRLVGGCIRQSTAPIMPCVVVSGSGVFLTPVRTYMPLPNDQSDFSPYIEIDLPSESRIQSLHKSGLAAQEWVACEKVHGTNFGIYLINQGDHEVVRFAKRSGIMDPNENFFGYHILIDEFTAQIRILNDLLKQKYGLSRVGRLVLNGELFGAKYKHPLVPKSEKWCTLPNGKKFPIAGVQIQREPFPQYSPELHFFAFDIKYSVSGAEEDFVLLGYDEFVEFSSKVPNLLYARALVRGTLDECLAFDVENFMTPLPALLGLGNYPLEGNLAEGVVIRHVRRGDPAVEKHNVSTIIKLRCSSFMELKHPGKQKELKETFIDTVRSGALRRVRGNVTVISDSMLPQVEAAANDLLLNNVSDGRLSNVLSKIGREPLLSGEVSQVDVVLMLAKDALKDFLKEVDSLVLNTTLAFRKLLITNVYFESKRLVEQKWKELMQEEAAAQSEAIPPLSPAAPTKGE
TbREL1 confirm – TbREL1 inhibition, confirmation; AID 1117282; inhibition, % at 9.66 µM; actives 37% (n = 390); shares compounds with TbREL1 inh; TbREL1 RNA ligation, FRET fluorescence;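 active = mean inhibition across replicates above a set limit taken from the earlier primary screen, cut at about 11% in these data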;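 note: 0% = REL1 with substrate and DMSO and 100% = REL1 plus control inhibitor NSC42067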
The depositor's hits bear a star.

SMILES | TbREL1 inh | others
O=C(N/N=C/c1sc(N2CCOCC2)nc1-c1ccccc1)c1ccccc1O | 3
CC(O)CNc1ncnc2cc(-c3ccc(F)cc3)sc12 (stereo not given) | 7
Nn1c(SCC(=O)Nc2ccc(OCc3ccccc3)cc2)nnc1-c1cc(-c2ccccc2)n[nH]1 | 0
CCn1c(Cc2cccs2)nnc1SCC(=O)Nc1ccc2c(c1)OCCO2 | 0
C=CC(=O)Nc1ccc(N(C)c2ccnc(Nc3ccc(N4CCN(C)CC4)cc3)n2)cc1 | 12*
Fc1ccc(-c2cc(-c3nnc4sc(-c5cccs5)nn34)[nH]n2)cc1 | 1
CCCC[C@H]1C2CC(OC(=O)Nc3ccc(C)cc3)C(C2)[C@H]2CCCCN21 (stereo not given in full) | -1
C=CCNC(=O)N1CCC(c2nc3ccc(Cl)cc3[nH]2)CC1 | 6
COc1ccc(Cn2cc(COC(=O)NCC(C)C)nn2)cc1 | 0
CC(C)c1cc(C(=O)O)c2ccccc2n1 | 13* | TbREL1 confirm=9
O=C(Nc1ccc(Cl)cc1)C(Cl)C(=O)c1ccccc1 (stereo not given) | 12* | TbREL1 confirm=8
O=C(c1ccc(-c2ccccc2Cl)o1)N1CCCCCCC1 | 13* | TbREL1 confirm=4
COC(=O)C1=C(C)N(Cc2ccccc2C(F)(F)F)C(=NCc2ccc3c(c2)OCO3)NC1c1ccccc1 (stereo not given) | 12* | TbREL1 confirm=14*
CCn1c(=O)n(CC(=O)N2CCOCC2)c(=O)c2ccccc21 | -3
CCOc1cc(NC(=O)C2CCCO2)c(OCC)cc1NC(=O)C1CC1 (stereo not given) | 0
CN(Cc1ccccc1)C(=O)OCc1cn(Cc2cccc(F)c2F)nn1 | -3
COc1ccc(Cl)cc1N(CC(=O)N1CCCC1)S(=O)(=O)c1ccc(C)cc1 | 12* | TbREL1 confirm=4
COc1ccc2c(c1)CCCN2C(=O)C1CCCN(S(=O)(=O)c2ccccc2)C1 (stereo not given) | -5
O=C(Nc1ccc(Cl)c(Cl)c1)C1CCCN1S(=O)(=O)c1cccc2cccnc12 (stereo not given) | 0
CC(C)Nc1nc(NCCOc2ccccc2Cl)c2sc(-c3ccccc3)cc2n1 | 13* | TbREL1 confirm=16*
Cc1nc(N2CCN(C(=O)COc3ccccc3C)CC2)c2c3c(sc2n1)CCCC3 | 8
Cc1ccc(C(=O)C2COC(=O)C2)cc1 (stereo not given) | 20* | TbREL1 confirm=5
Cn1c(N)c(C(=O)CSc2nnc(C3CC3)n2Cc2ccccc2)c(=O)[nH]c1=O | -3
O=C(CSc1nnc(Cn2c(=O)sc3ccccc32)n1-c1ccccc1)N1CCCC1 | 1
CC(C)C[C@H](NC1(C(=O)NCCc2c[nH]c3ccccc23)CCC1)C(=O)NCCCc1ccccc1 | -4
SMILES | TbREL1 inh | others
COc1ccc(-c2noc(C3CCCN(C(=O)N[C@@H]4C[C@H]4c4ccccc4)C3)n2)cc1 (stereo not given in full) | -2
COc1ccc(NC(=O)N2CCC(c3nc4ccc(Cl)cc4[nH]3)CC2)cc1OC | -2
CCCC[C@@H]1C(=O)N2N=Cc3cc4ccccc4cc3[C@H]2N2N=Cc3cc4ccccc4cc3[C@@H]12 | 3
CN(C)CCCN(C(=O)c1ccc(S(=O)(=O)N(C)C2CCCCC2)cc1)c1nc2ccc(Br)cc2s1 | 16* | TbREL1 confirm=8
CC(=O)Nc1sc2c(c1-c1nc3ccccc3s1)CCCN(C(C)C)C2 | 0
N#Cc1ccccc1N1CCN(S(=O)(=O)c2ccc3c(c2)CCC(=O)N3)CC1 | -2
O=C(c1ccc(Cl)cc1)C1CCN(c2ncnc3sccc23)CC1 | 7
CC(C)Oc1ccc(Oc2ccc(C#C[C@H](C)N3C(=O)c4ccccc4C3=O)cc2)cn1 | -4
CCC[C@H]1[C@@H](OC(=O)NCc2ccc(C)cc2)CC[C@@]23CCCN2C(=O)CCC[C@@H]13 | -3
COC(=O)[C@]12C[C@H](CC(=O)NCCc3ccccc3OC)C(=O)N(Cc3cccc4ccccc34)C1=C[C@H](C1CCCC1)O[C@@H]2C | 5
CCC(=O)Nc1ccc(Cl)cc1C(=O)c1ccc[nH]1 | 8
COc1ccc(C=Nn2c(-c3ccccc3F)n[nH]c2=S)cc1OCc1ccccc1 | -3
O=C(Nc1ccc(F)cc1)OCc1cn(Cc2cccc(F)c2F)nn1 | -1
Cc1nc2ccc(C(=O)N3CCN(C(=O)C(Cl)Cl)CC3)cc2n1C1CCCC1 | -2
COC(=O)[C@]12C[C@H](CC(=O)N3CCN(C(=O)C4CC4)CC3)C(=O)N(Cc3cccc4ccccc34)C1=C[C@H](C1CCCC1)O[C@@H]2C | 5
O=C(CSc1nnc(-c2ccc(Cl)cc2)n1C1CCCCC1)NN=Cc1c(O)ccc2ccccc12 | 0
CC(=O)c1ccc2c(c1)C1C=CCC1C(c1ccc(S(=O)(=O)N3CCOCC3)cc1)N2 (stereo not given) | -2
Cc1cc(C)n2c(SCCN3C(=O)c4ccccc4C3=O)nnc2n1 | 0
CCCNC(=O)C/C(C)=N/NC(=O)C(=O)Nc1ccccn1 | 2
O=[N+]([O-])c1ccc(CSc2nnc(-c3cccc(Cl)c3)n2Cc2ccco2)cc1 | -2
CCCCC(=O)Nc1ccc(C(=O)NCC2COc3ccccc3O2)cc1 (stereo not given) | 0
OC(c1ccccc1)(c1ccccc1)C1CCN(CCCOc2ccc(Cl)cc2)CC1 | 9
O=C(NCCc1c[nH]c2ccccc12)OCc1cn(-c2ccc(F)cc2)nn1 | -1
Cc1ccc2nsnc2c1NC(=O)Cc1ccc(Cl)cc1 | -1
COc1ccc2[nH]c3c(c2c1)CCN[C@]31C(=O)Nc2ccccc21 | 6
SMILES | TbREL1 inh | others
COCCN(C(=O)/C=C/c1ccccc1)c1nnc(-c2cccnc2)s1 | 12* | TbREL1 confirm=-3
CCCOc1ccc(F)cc1-c1cc(C(=O)Nc2ccc(C)c(NS(C)(=O)=O)c2)[nH]n1 | -1
CCC[C@H]1[C@@H](NC(=O)C#Cc2ccccc2)CC[C@@]23CCCN2C(=O)CCC[C@@H]13 | -2
CC(C)C[C@H](NC(C)(C)C(=O)NC1CCCCC1)C(=O)NCC(c1ccccc1)c1ccccc1 | 9
COC(=O)c1sccc1NC(=O)c1cccc(OC)c1 | 50* | TbREL1 confirm=2
Cc1ccnc(NC(=S)N2CC3CN(c4cccc(C(F)(F)F)c4)CC3C2)c1 (stereo not given) | -3
COC(=O)C1=C(C)N(C)C(=NCc2cccc(C(F)(F)F)c2)NC1c1ccccc1C(F)(F)F (stereo not given) | 11
COc1ccc2c(c1)CCCN2C(=O)C1CCCN(S(=O)(=O)c2ccc(Cl)s2)C1 (stereo not given) | -4
CN(C)CCCN(C(=O)c1ccc2c(c1)CCCC2)c1nc2cc3c(cc2s1)OCO3 | 7
COc1ccccc1NS(=O)(=O)c1cccc(C(=O)NNC(=O)c2ccc(NC(C)=O)cc2)c1 | 16* | TbREL1 confirm=1
O=C(NCCc1ccccc1)O[C@H]1CC[C@@]23CCCN2C(=O)CCC[C@H]3C1 | -5
C[C@@H]1[C@H](O)[C@@H](C)/C=C/C=C/C=C/C=C/C=C/C=C/C=C/[C@H](OC2O[C@H](C)[C@@H](O)[C@H](N)[C@@H]2O)C[C@@H]2O[C@](O)(C[C@@H](O)C[C@@H](O)[C@H](O)CC[C@@H](O)C[C@@H](O)CC(=O)O[C@H]1C)C[C@H](O)[C@H]2C(=O)O (stereo not given in full) | -5
CCS(=O)(=O)n1nc(-c2ccc(Cl)cc2)nc1N | 0
CC(=O)NC(c1cccs1)c1cc(F)c2cccnc2c1O (stereo not given) | 0
O=C1C2C(C(=O)N1Cc1ccco1)C1C=CC2C12CC2 (stereo not given) | -2
COC(=O)[C@H]1C[C@]2(C/C=C(\C)CCC=C(C)C)c3ccccc3N[C@H]2N1 | -4
C=CCN(C)C(C#CCCCC)c1ccccc1 (stereo not given) | 2
